Here are results for 40 compounds from PubChem BioAssay (Tox21).

The structures appear in SMILES notation. Inconclusive results are not listed. A call without a number means that no potency is given here. A number with no mark means an inactive call. Calls of active or inactive are those of the source. Calls come from the whole dose curve; as a rule, active = well fitted inhibition curve with a large enough effect in the repeat runs; inconclusive = weak or mixed curves; inactive = no such curve, though single readings can be large or run the other way. Non-standard residues stand in square brackets, D forms with d. Residues, ends and D or L forms follow the SMILES beside them. *: point of attachment. Sta = CC(C)C[C@H](N)[C@@H](O)CC(=O)O; Isovaleryl = CC(C)CC(=O)*
Potency is the fitted concentration of half-maximal effect.

The target in this experiment is Cytochrome P450 2D6 (Homo sapiens) (UniProt P10635). The experiment can be described thus: Cytochrome P450 Family 2 Subfamily D Member 6 (CYP2D6) small molecule antagonists: luciferase reporter qHTS assay (AID 1671196). Note: nearly all actives have a fitted effect of over 50% in size. Particulars: P450-Glo CYP2D6 enzyme assay, luciferin luminescence, 1 h; series mostly up to 115 µM. The text has this: U.S. Tox21 Program National Center for Advancing Translational Sciences [NCATS] U.S. Environmental Protection Agency [EPA] National Institutes of Environmental Health Sciences [NIEHS] National Toxicology Program [NTP] U.S. Food and Drug Administration [FDA] Tox21 Assay Overview: Cytochrome P450 (CYP) enzymes are membrane-bound hemeproteins that play a key role in metabolism of drugs and xenobiotics. Evaluation of the effect of chemicals on CYP isozymes is useful to minimize the adverse drug reactions and toxicities in drug development process. Tox21 chemicals were tested for their effect on CYP enzyme activities by using P450-Glo (TM) screening systems (Promega Corporation, Madison, WI). These systems provide a luminescent method containing proluciferin substrates and are converted to luciferin products by CYP isozymes. The luciferin products formed are detected with a luciferin detection reagent, and the amount of light produced is proportional to CYP activity. P450-Glo (TM) CYP2D6 screening system (Catalog. No. V9890) was used to detect the compounds that interfere in CYP2D6 activity.
Cytochrome P450 2D6 (Homo sapiens), sequence (P10635 whole entry, looked up): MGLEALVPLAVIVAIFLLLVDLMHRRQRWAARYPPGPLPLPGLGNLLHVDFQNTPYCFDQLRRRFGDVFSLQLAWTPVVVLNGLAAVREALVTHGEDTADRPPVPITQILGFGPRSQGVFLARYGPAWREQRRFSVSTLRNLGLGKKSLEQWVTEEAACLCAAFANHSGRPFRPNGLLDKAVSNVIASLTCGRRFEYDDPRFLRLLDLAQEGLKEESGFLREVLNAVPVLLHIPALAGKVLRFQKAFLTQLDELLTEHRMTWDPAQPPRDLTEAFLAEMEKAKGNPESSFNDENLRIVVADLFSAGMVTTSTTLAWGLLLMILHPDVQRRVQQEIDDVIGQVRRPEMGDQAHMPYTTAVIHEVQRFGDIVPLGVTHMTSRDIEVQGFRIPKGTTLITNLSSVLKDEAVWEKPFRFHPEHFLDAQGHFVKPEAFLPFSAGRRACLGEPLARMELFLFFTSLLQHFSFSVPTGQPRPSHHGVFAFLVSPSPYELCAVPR
Tox21 Assay Protocol Summary: Two ul of enzyme-substrate mix was dispensed into medium binding white/solid 1536-well plates (Greiner Bio-One North America Inc., Monroe, NC) using a BioRaptr Flying Reagent Dispenser (FRD, Beckman Coulter, Brea, CA). […] The assay plates were incubated at room temperature for 10 min. Then 2 ul of NADPH regeneration solution was added to each well of the assay plates using an FRD and incubated at room temperature for 1 h. The reaction was stopped by adding 4 ul of detection reagent using an FRD and after 20 min incubation at room temperature the luminescence signal was measured using a ViewLux plate reader (Perkin Elmer, Shelton, CT). Data were expressed as relative luminescence units.
Regarding `C[C@@H]1CCC[C@H](C)N1CCCC(O)(c1ccccc1)c1ccccn1` (stereo not given in full), the Potency was 0.692 µM (active).
In the case of `CC1=C(O)C(=O)CO1`, the Potency entry was “inactive”.
As to `CCCCCCCCS(=O)(=O)O`, the Potency result is “inactive”.
For `CC(O)C(CO)C(C)O` (stereo not given), the Potency entry was “inactive”.
Still for that read-out and setting: then `CC(C)CC(=O)N[C@H](C(=O)N[C@H](C(=O)N[C@@H](CC(C)C)[C@@H](O)CC(=O)N[C@@H](C)C(=O)N[C@@H](CC(C)C)[C@@H](O)CC(=O)O)C(C)C)C(C)C` (Isovaleryl-VV[Sta]A[Sta]-OH), with “inactive”; and `C=CC(=O)CC`, with “inactive”; and `CCC(=O)OCCOc1ccccc1`, with “inactive”.
Take `NC[C@H]1O[C@H](O[C@H]2[C@H](O)[C@@H](O[C@H]3O[C@H](CO)[C@@H](O)[C@H](N)[C@H]3O)[C@H](N)C[C@@H]2N)[C@H](N)[C@@H](O)[C@@H]1O`: the activity change, negative = inhibition is 0.727% [at 23.6 µM].
Consider `NCC1CCC(C(=O)Oc2ccc(CCC(=O)O)cc2)CC1` (stereo not given), for which the Potency result was “inactive”.
Same read-out and setting: then `C[C@]12C=CC(=O)C=C1[C@@H](F)C[C@@H]1[C@@H]2[C@@H](O)C[C@@]2(C)[C@H]1CC[C@]2(O)C(=O)CO`, with “inactive”; and `CCN1CCN(C(=O)N[C@@H](C(=O)N[C@@H]2C(=O)N3C(C(=O)O)=C(CSc4nnnn4C)CS[C@H]23)c2ccc(O)cc2)C(=O)C1=O`, with “inactive”; and `CCCCNCC`, with “inactive”.
As to `CC[C@@]1(c2ccccc2)NC(=O)N(C)C1=O`, the Potency entry was “inactive”.
Regarding `C=CCCCCCCCCOC(C)=O`, the Potency entry is “inactive”.
On the same count and under the same terms, as for `O=C[C@@H](O)[C@H](O)[C@H](O)CO`, the entry is “inactive”.
For the compound `COCc1nnc(-c2ccc[n+]([O-])c2)n1-c1c(Cl)c(Cl)cc2[nH]c(=O)c(=O)[nH]c12`, the Potency result is “inactive”.
On the same count and under the same terms, as for `Cc1ccc(O)c(C(=O)c2ccccc2)c1`, the figure is 11.4 µM (active).
Still for that read-out and setting: then `CC(C)(C)C(=O)CC(=O)C(C)(C)C`, with “inactive”; and `CC(C)C[P+](C)(CC(C)C)CC(C)C`, with 0.568 µM (active); and `CCCCCCCOC(C)=O`, with “inactive”.
Same read-out and setting: as for `Cc1cc(C)c(C)c(C)c1`, the entry is “inactive”; as for `CCC(C)(C)C`, “inactive”; as for `Cc1cc(O)c(Cl)cc1C`, “inactive”.
As for `C=COCCCCO`, the Potency result was “inactive”.
Same read-out and setting: as for `COc1cc(C(=O)NC2CCCNC2)cc(OC)c1OC` (stereo not given), the entry is “inactive”; as for `COc1cnc(NS(=O)(=O)c2ccc(N)cc2)nc1`, “inactive”.
For the compound `C=CCCCCCCCCCCCCCC`, the activity change, negative = inhibition was -17.7% [at 23.6 µM].
Regarding `O=C(O)Cc1c(Cl)ccc(Cl)c1Cl`, the Potency entry was “inactive”.
Regarding `COc1cc(S(N)(=O)=O)cc(C(=O)O)c1OC`, the Potency entry is “inactive”.
Consider `COC(=O)c1ccc(NC(C)=O)cc1OC`, for which the Potency result is “inactive”.
For the compound `Cc1nc2ccc(Cl)cc2[nH]1`, the Potency was 31.7 µM (active).
Same read-out and setting: as for `COC(=O)c1cc(Cl)c(NC(C)=O)cc1OC`, the entry is “inactive”; as for `O=c1[nH]c(=O)c2cn[nH]c2[nH]1`, “inactive”.
The same measure, in the same setting: then `CC(=O)Nc1ccc(S(=O)(=O)Nc2cc(C)on2)cc1`, with “inactive”; and `Cc1cc2c(cc1CC(=O)c1sccc1S(=O)(=O)Nc1onc(C)c1Cl)OCO2`, with 2.45 µM (active); and `CC[N+](C)(CC)CC`, with “inactive”.
Take `O=C1Nc2ccccc2C1=O`: the Potency result was “inactive”.
On the same count and under the same terms, as for `CC(C)(C)OC=O`, the entry is “inactive”; as for `CCCCCCCCC1CO1` (stereo not given), “inactive”; as for `CC(=O)Oc1ccc(C(C)=O)cc1`, “inactive”.
